Test results published in PubChem BioAssay AID540317 (National Center for Advancing Translational Sciences (NCATS), 2011).
The whole screen tested about 390,000 compounds, of which about 2,200 (0.56%) were called active. Roughly 3% stayed inconclusive and do not appear here. The list comes from a sample in which actives are over-represented; it also holds similar structures and randomly drawn compounds. Unmarked numbers belong to inactive results. Calls come from the whole dose curve; as a rule, active = well fitted inhibition curve with a large enough effect; inconclusive = small, poorly fitted or top-dose-only effect; inactive = no such curve, though single readings can be large or run the other way.

Target: Chromobox protein homolog 1 (Homo sapiens) (UniProt P83916)
Assay: HTS for Inhibitors of HP1-beta Chromodomain Interactions with Methylated Histone Tails; note: nearly all actives have a fitted effect of over 70% in size
Settings: AlphaScreen HP1-beta / biotin-H3K9me3 peptide binding; series mostly up to 114 µM; activity change, negative = inhibition: at the top concentration
Source text: As our understanding of epigenetics expands, it is becoming clear that players in this field are potential targets for drug development. This area of epigenetic therapy has established applications for the treatment of cancer and neurological diseases. We have been involved in this field for a number of years and have performed high-throughput screens to identify the first small molecule inhibitors of protein methyltransferases. These methyltransferases target multiple substrates, and thus regulate many arms of an epigenetic pathway. The methylation of different substrates often generates docking sites for effector proteins that harbor binding domains (chromo, tudor, PHD, MBT and ANK repeats). It has been proposed that the binding sites generated for different proteins by these post-translational modifcations mediate downstream effects on chromatin. Consistent with this theory, di- and tri-methylation of histone H3K9 facilitates the binding of heterochromatin protein HP1. The HP1 protein harbors a chromodomain that is responsible for the methyl-dependent interaction between HP1 and lysine 9 of histone H3. HP1 was first described in flies as a heterochromatin associated protein that can regulate gene silencing. It harbors a chromodomain that binds H3K9me3. In addition, it harbors a chromoshadow domain that interacts with a large number of proteins that are involved in heterochromatin formation and gene repression. There are three highly related HP1 isoforms. All three variants are associated with pericentric heterochromatin and it is not clear whether they have specific or redundant functions. MPP8 is also involved in the repression of gene in euchromatic regions (unpublished data) and like HP1 its chromodomain binds H3K9me3. MPP8 harbors an ankyrin repeat region that is likely involved in binding and recruiting interacting proteins with transcriptional repressive function, much like the chromoshadow domain of HP1 does. We hypothesize that by inhibiting specific protein-protein interactions we will be able to develop compounds that block a single arm of an epigenetic pathway. The specificity attained by blocking a single protein-protein interaction will be far greater than that attained by blocking the enzyme that regulates one of many interactions. Low-affinity protein-protein interactions (Kd in the single- to double-digit micromolar range) such as those discussed here have been very difficult to assay by traditional techniques such as fluorescence polarization or fluorescence resonance energy transfer. We have developed a sensitive chemiluminescence-based assay (Quinn, et al. 2009), which serves as the starting point for this project. The following is a validation assay to identify lead compounds that can block methyl-dependent protein-protein interactions (specifically HP1-beta), which can be used as probes to analyze these methyl-driven interactions and perhaps even developed into targeted epigenetic therapies. NIH Chemical Genomics Center [NCGC] NIH Molecular Libraries Probe Centers Network [MLPCN] MLPCN Grant: DA031087 Assay Submitter (PI): Mark Bedford, University of Texas, Medical Anderson Cancer Center, TX
To each well, 2 uL of HP1-beta protein (final 50 nM) and 1 uL biotinylated histone peptide trimethylated at Lys9 [b-H3(1-18)K9me3] (final 50 nM) was added in 1x PBS buffer, pH 7.4, containing 0.01% Tween-20 using a nanoliter dispenser. Formation of a protein-peptide complex proceeded at room temperature for 30 min. A Kalypsys pin-tool was employed to transfer 23 nL of library compound solution in DMSO to each well. Aurintricarboxylic acid (ATA) was used as an intraplate control with a 12-point titration in duplicate. Following a 30 min incubation of the protein-peptide complex with compounds at room temperature, a mixture of 40 ug/mL each streptavidin-coated donor and nickel chelate acceptor AlphaScreen beads (final 10 ug/mL) was added in a 1 uL dispense for a final volume of 4 uL. […]
Potency is the fitted concentration of half-maximal effect.

Chromobox protein homolog 1 (Homo sapiens), sequence (P83916 whole entry, looked up): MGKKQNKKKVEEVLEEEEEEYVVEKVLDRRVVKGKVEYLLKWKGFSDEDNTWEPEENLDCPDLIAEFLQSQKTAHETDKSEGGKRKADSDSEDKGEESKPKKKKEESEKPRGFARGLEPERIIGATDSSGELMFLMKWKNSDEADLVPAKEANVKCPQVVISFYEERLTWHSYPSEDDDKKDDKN

Structure (SMILES) | activity change, negative = inhibition | Potency
Cc1c(-c2nsc(NC(=O)c3cccc(Cl)c3)n2)nnn1-c1ccccc1C(F)(F)F | 20.1% | 
CCC(C)c1ccc2oc(-c3ccc(NC(=O)c4cc5ccccc5o4)cc3)nc2c1 (stereo not given) | 5.45% | 
Cc1ccc(Cl)cc1NC(=O)CCS(=O)(=O)c1ccc(Br)s1 | -9.23% | 
COc1ccc(N2CCC(N3CCN(C)C(CCO)C3)CC2)cc1 (stereo not given) | 54.7% | 
Cc1ccc(CNC(=O)CCc2c(C)nn(-c3ccc(N4CCCC4)nn3)c2C)cc1 | 134% | 
O=C1CN(Cc2ccccc2)S(=O)(=O)c2ccccc21 | 24.1% | 
CC(C)C12CN3CC(C(C)C)(CN(C1)C3c1ccc(OCc3ccccc3)cc1)C2=O (stereo not given) | 4.34% | 
COC(=O)c1scc(-c2ccc(C)cc2)c1S(=O)(=O)Nc1cc(Cl)c(OC)cc1OC | 15.8% | 
Cc1nc2c(c(C)nn2-c2ccccc2)c(C)c1CCC(=O)NCCc1ccc(Cl)cc1 | 24.9% | 
COc1ccc(S(=O)(=O)/N=C2\C=C(NS(=O)(=O)c3ccccc3)C(=O)c3ccccc32)cc1 |  | 28.2 µM (active)
CCOc1ccc(NC(=S)NC(=O)/C=C/c2ccc(OC)cc2)c([N+](=O)[O-])c1 | -2.89% | 
Cc1cc(C)c(/C=C/c2onc(C)c2S(=O)(=O)N2CCC(C(=O)Nc3ccc(Cl)cc3C)CC2)c(C)c1 | 23.2% [at 57 µM] | 
COc1ccc(CNC(=O)c2ccc3c(O)c(S(=O)(=O)c4ccccc4)c(=O)[nH]c3c2)cc1 | 19.6% | 
CC(=O)Nc1ccc(S(=O)(=O)N2CCN(c3ccccc3)CC2)cc1 | 15.4% | 
Cc1ccc(Cl)cc1NC(=O)/C(C#N)=C\c1cn(Cc2ccc(F)cc2)c2ccccc12 | 6.98% | 
Cc1ccccc1C(=O)Nc1ccc(N2CCCCCC2)cc1 |  | 35.5 µM (active)
CC(C)OC(=O)c1ccc(NCc2cc(O)ccc2O)cc1Cl |  | 39.8 µM (active)
O=C(O)C1CCN(c2ccc([N+](=O)[O-])cc2[N+](=O)[O-])CC1 | -25.7% | 
Oc1ccc(CNc2ccccc2O)cc1 |  | 50.1 µM (active)
COc1ccccc1CNC(=O)C(=O)NCC(c1cccs1)S(=O)(=O)c1cccs1 (stereo not given) | 18.9% | 
COc1ccc(Cl)cc1NC(=O)CSc1nc(-c2cccs2)cc(C(F)(F)F)n1 | 35% | 
Cc1ccc(C)c(Nc2nnc(-c3ccc(C)c(S(=O)(=O)N4CCCCC4)c3)c3ccccc23)c1 | 26.8% | 
CC(=O)Nc1ccc(S(=O)(=O)Nc2ccc(N3CCCCC3)cc2)cc1 |  | 20 µM (active)
COC(=O)CCc1ccccc1S(=O)(=O)N(CCC(=O)OC)Cc1ccccc1 | -5.53% | 
O=C1CSC(=S)N1/N=C/c1ccc(O)c([N+](=O)[O-])c1 |  | 39.8 µM (active)

Structure (SMILES) | activity change, negative = inhibition | Potency
CCOc1ccc(CC(=O)NCCc2csc3nc(-c4ccccc4F)nn23)cc1 | 13.6% [at 57 µM] | 
CCCCc1nn2c(=O)cc(COC(=O)c3ccccc3NC(=O)C(C)(C)C)nc2s1 | 32.6% | 
Cc1cc(NC(=O)CSc2ncc(C(=O)Nc3ccc(Cl)cc3)c(=O)n2C)no1 | 19.9% | 
O=C(CC1SC(N2CCOCC2)=NC1=O)Nc1ccccc1F (stereo not given) | 59.6% | 
Cc1ccc(CCNC(=O)c2nnc(Cc3cccc(F)c3)o2)cc1 | -11.4% | 
O=C(NCc1ccccc1)c1cccc(NC(=O)N2CCSc3ncccc32)c1 | 45.2% | 
Cc1ccccc1Nc1c([N+](=O)[O-])ccc2nonc12 | -5.21% | 
COc1ccc(S(=O)(=O)Nc2cccc3cccnc23)c(N)c1 | 13% | 
CCOc1cccc(NC(=O)c2ccc(F)c(S(=O)(=O)N(CC)c3cccc(C)c3)c2)c1 | 28.9% | 
COc1ccc(N2CCN(Cc3ccc(Br)s3)CC2)cc1 |  | 17.8 µM (active)
Cc1ccc(C(=O)COC(=O)CCCC(=O)NC2CCCCC2)cc1[N+](=O)[O-] | 19.2% | 
Cc1ccc2c(c1)N(C(=O)Nc1ccc(Br)cc1F)CCO2 | 11.8% | 
Cc1cc2nn(-c3ccc(Cl)cc3)nc2cc1NC(=O)C(C)C | 35.5% | 
NC1=NOC(=O)C1C1CCCCC1 (stereo not given) |  | 5.01 µM (active)
Cc1oc2ccc(O)c(CN3CCCCC3)c2c1C(=O)Nc1cccc(C(F)(F)F)c1 | 1.63% | 
Cc1ccc(NC(=O)C(=O)NCC(c2cccnc2)N2CCOCC2)cc1 (stereo not given) | 36.9% | 
O=C(c1ccc2c(=O)n(Cc3ccco3)c(=S)[nH]c2c1)N1CCCC1 | 15.8% | 
COc1ccc(NC(=O)CN(C)C(=O)c2ccc(NC3CC3)c([N+](=O)[O-])c2)cc1 | -5.96% | 
CSc1nnc(SCc2nc3sc(C(=O)O)c(C)c3c(=O)[nH]2)s1 |  | 50.1 µM (active)
COc1ccc(Cl)cc1S(=O)(=O)N1CCC(c2ccncc2)CC1 | 54.6% | 
Cc1ccc(OCC(=O)Oc2ccccc2[N+](=O)[O-])cc1 | 20.1% | 
C=CCCN(C(Cc1ccccc1)C(=O)OC)S(=O)(=O)c1cc(Br)ccc1Br (stereo not given) | 59.4% | 
Oc1c(Br)cc(/C=N/NC(=S)NCC2CCCO2)cc1Br (stereo not given) | 19% | 
COc1ccc(NC(=O)N2CCCC(C(=O)Nc3ccccc3OC)C2)cc1 (stereo not given) | 67.2% | 
CCOCCCNC(=O)c1ccc2nc(CCc3ccccc3)oc2c1 | 19.6% [at 57 µM] | 
